# According to the OligoGym collection:
# Biological target: C15orf39
# Experiment: pooled miR-30 sensor sort-seq; sequence = guide strand
# Conditions: shRNA
# Further: reference of the scale not given here.
row,Sequence,sensor-assay potency score (higher = more potent)
1,TGGAGCTTCTCTTTCCTGCAGC,-0.965
2,TACACAGTCGCGCCACTGCAGG,-1.54
3,TTCAGCATGCGTGAGGTGCAGC,-0.396
4,TACCGGTAGAGTACAAGGGTGG,-0.811
5,TTTGTCCTGACCTTCACTGGTG,-0.221
6,TTGTCCTGACCTTCACTGGTGG,-0.545
7,TGGTGCTTCTGTGTCTATCTTT,-0.327
8,ATAAGGAAAACTCAGTGTCTGG,-1.35
9,ATAGAGAGAGAGGTCATCCCGG,-0.641
10,TTGTCAATGACAGGCATTGGTG,-1.34
11,TAGAGAGAGAGGTCATCCCGGG,-0.132

# Biological target: C15orf42
# Experiment: as above
# Conditions: shRNA
row,Sequence,sensor-assay potency score (higher = more potent)
1,TTCTTGATGAGCTATAGTGGAT,-1.03
2,TTCATCTTCTGTCTCACTGGAG,0.162
3,TTCAACATCTTTAAGGAACGGC,0.686
4,TACAACATGATTTCTCCTGTGG,0.642
5,TTCAATTTGTCGAAGATTCTGT,0.525
6,TTTACTCTTACTAACTTCTGAA,0.249
7,TATACTATCCACAACATCTGAG,0.285
8,TTTAGGAACATTTTAACGGTTG,-0.0807
9,TTGGTCTGACTTATCTTGCTGG,-0.193
10,TTGATTTACAAGACAATAGGAG,0.136
11,TTAGTGATCTCTTTGAAGGGGA,0.326
12,TAGGTTTAGAACTTCTTAGTGT,0.687
